# “And” between values parts separate entries of the source, which are not always exact repeats. Equal values may be shown once. A number with no mark means an inactive call.
# Test system: HCC1569
# Experiment: H1.0 immunofluorescence intensity relative to DMSO (% of DMSO); higher = stronger H1.0 induction, active = 140 or more
# Conditions: concentration: 10 µM; 24 h
# How it was run: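 Six fields per well were imaged at ×10 after the cells were fixed in 3.7% formaldehyde and stained with a rabbit anti-H1.0 antibody, an AlexaFluor 647 secondary and DAPI. The HCC1569 and TDF cells had been plated at 800 per well in 384-well plates (RPMI, 10% FBS) and treated in triplicate with compounds at 10 µM for 24 h at 37 °C. The values are the median of replicates of H1.0 nuclear intensity or cell number, as percent of the plate control. Smoothing for positional effects was applied to HCC1569 data.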
# 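Note: TDF is a line of transformed human dermal fibroblasts of mesenchymal origin.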
row,SMILES,H1.0 immunofluorescence intensity
1,"O=c1cc(-c2ccccc2)[nH]c2nc(Cl)ccc12 [7-Chloro-4-hydroxy-2-phenyl-1,8-naphthyridine]",116
2,Cl.Cl.N=C(N)c1ccc(N)cc1 [4-Aminobenzamidine dihydrochloride],94.1
3,CCCCCCCCCCCCCCCCCCOCC(COP(=O)([O-])OCC[N+](C)(C)C)OC(C)=O (stereo unspecified),103
4,COc1cc(O)c(C(=O)C=Cc2ccccc2)c(OC)c1 [Flavokawain B],124
5,CC(C)C(CO)Nc1nc(Nc2ccc(C(=O)O)c(Cl)c2)c2ncn(C(C)C)c2n1 (stereo unspecified) [Purvalanol B],98.7
6,COc1ccc(-c2cc(=O)c3c(OC)c(OC)c(OC)cc3o2)cc1OC [Sinensetine],93.6
7,CCCCCCCCCCCCCC(=O)NC(C)C(O)c1ccccc1 [D-erythro MAPP],94.7
8,O=c1cc(N2CCOCC2)oc2c(-c3ccccc3)cccc12,155 (active)
9,CNCCC(Oc1ccc(C(F)(F)F)cc1)c1ccccc1.Cl (stereo not drawn) [R-(-)-Fluoxetine hydrochloride],117
10,Cc1cccc(-c2[nH]c(C(C)(C)C)nc2-c2ccc3c(c2)OCO3)n1.Cl [TGF-b RI Inhibitor III],122
11,Cc1cnc(NC(=O)C2=C(O)c3ccccc3S(=O)(=O)N2C)s1 [Meloxicam],104
12,"O=C(O)COc1ccc(C(=O)c2cccs2)c(Cl)c1Cl [[2,3-dichloro-4-(2-thienylcarbonyl)phenoxy]acetic acid]",109
13,CC(=O)NC(CS)C(=O)O (stereo unspecified) [N-Acetyl-Cysteine],90.6
14,COc1ccc(Cl)cc1C(=O)NCCc1ccc(S(=O)(=O)NC(=O)NC2CCCCC2)cc1 [Glyburide],109
15,CC(C)NCC(O)COc1ccc(CC(N)=O)cc1 (stereo not drawn) [R(+)-Atenolol],95.4
16,O=c1c(-c2ccc(F)cc2)c(-c2ccncc2)[nH]n1-c1ccc(Cl)cc1 [p38 MAP Kinase Inhibitor],110

row,SMILES,H1.0 immunofluorescence intensity
1,COc1ccc(/C=C\c2cc(OC)c(OC)c(OC)c2)cc1OP(=O)([O-])[O-].[Na+].[Na+],140
2,CN1CCN(C2Cc3ccccc3Sc3ccc(Cl)cc32)CC1.O=C(O)C=CC(=O)O (stereo unspecified) [Clorotepine maleate],118
3,O=C(O)c1cc(N(Cc2ccccc2O)Cc2ccccc2O)ccc1O [Lavendustin B],93.1
4,N#CC(=C(N)Sc1ccccc1N)C(C#N)=C(N)Sc1ccccc1N,108 and 98.1
5,O=c1cc(-c2ccccc2)oc2cc(O)c(O)c(O)c12 [Baicalein],99.6
6,CCCCNc1ccc(C(=O)OCCN(C)C)cc1.Cl [Tetracaine hydrochloride],95.8
7,COc1cc(C(O)C(=O)O)ccc1O (stereo unspecified) [hydroxy(4-hydroxy-3-methoxyphenyl)acetic acid],99.4
8,CN(C)CCOC(=O)COc1ccc(Cl)cc1.Cl [Centrophenoxine hydrochloride],107
9,CC(=O)Oc1cc(C(C)C)c(OCCN(C)C)cc1C.Cl [Moxisylyte hydrochloride],94.4
10,NCC(O)(CS(=O)(=O)O)c1ccc(Cl)cc1 (stereo unspecified) [2-Hydroxysaclofen],93.4
11,N#Cc1c(NC(=O)c2cccc3ccccc23)sc2c1CCCC2 [JNK Inhibitor IX],170 (active)
12,COc1cccc2oc(-c3ccccc3)cc(=O)c12 [5-Methoxyflavone],98.8
13,CN(C)CCOc1ccc(C(=C(CCCl)c2ccccc2)c2ccccc2)cc1 [Toremifene],122
14,CN1CCC(=C2c3ccccc3CC(=O)c3sccc32)CC1 [Ketotifen],124
15,CC(=O)Oc1ccccc1C(=O)Oc1ccc(CO[N+](=O)[O-])cc1 [4-[(nitrooxy)methyl]phenyl 2-(acetyloxy)benzoate],143 (active)

# Reference: the supplement of paper PMC7156485
